High-throughput results from PubChem BioAssay.
MARV entry inh = Marburg virus entry inhibition; Marburg virus pseudotyped entry inhibition, cell reporter; Potency, µM (highest dose often 37.8 µM), for the others: at the top dose activity change, negative = inhibition, hits mostly inhibitors; 1.8% of 300,000 active; AID 540276; calls by dose curve; tested in HEK293 cells; also: potency is read from the fitted curve at half-maximal effect
VACV mCherry inh = vaccinia inhibition (mCherry reporter); Vaccinia virus mCherry reporter infection, fluorescence; Potency, µM (doses to about 36.5 µM), for inactives: at the top dose activity change, negative = inhibition, most hits filed as inhibitors; 0.63% of 310,000 active; AID 720579; calls by dose curve; tested in A549 cells; also: potency is read from the fitted curve at half-maximal effect; nearly all actives have a fitted effect of over 35% in size
HCMV inh = human cytomegalovirus inhibition; 4.5% of 410,000 active; AID 1259415; activity change, negative = inhibition, % at 57.5 µM; HFF cells, HCMV-luciferase reporter, 72 h; hits give low values; in the data active = activity change below about -60%; inconclusive = no clear call, values can overlap the other calls; inactive = above about -39%
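Two compound doses tested in HFFs infected with HCMV-luciferase, MOI 1 PFU/cell, 72 h at 37C. Lysate luminescence read with OneGlo; data normalized against buffer-only and 10uM Salinomycin inhibitor controls.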
FMDV inh = antivirals against foot and mouth disease virus; Potency, µM (highest dose often 57.9 µM), inactives show at the highest dose activity change, negative = inhibition, usual class: inhibitors; FMDV antiviral cell-based qHTS; 1.2% of 410,000 active; calls by dose curve; tested in HEK293T cells; also: read-out not given here; potency is read from the fitted curve at half-maximal effect; nearly all actives have a fitted effect of over 45% in size
Vaccinia Venus = inhibitors of vaccinia virus (Venus reporter). Vaccinia virus Venus reporter expression, fluorescence. Potency, µM (series often up to 36.5 µM), without a hit: top-dose activity change, negative = inhibition, hits mostly inhibitors. 0.46% of 330,000 active. AID 720580; calls by dose curve; tested in A549 cells; also: potency is read from the fitted curve at half-maximal effect; nearly all actives have a fitted effect of over 30% in size
Lassa entry inh = inhibitors of Lassa virus binding or cell entry; Potency, µM (highest dose often 37.9 µM), for the others: at the highest dose activity change, negative = inhibition, hits mostly inhibitors; 1.2% of 300,000 active; Lassa virus pseudotype entry inhibition, cell reporter; AID 540256; calls by dose curve; tested in HEK293 cells; also: potency is read from the fitted curve at half-maximal effect; nearly all actives have a fitted effect of over 50% in size
* = called active by the depositor; i = inactive; ? = inconclusive; · = no result given; ! = not active in a repeat; [ ] = remark or other dose. Compounds with a hit are over-represented: about 6.5% of the library has one in this group of screens. % is scaled to controls: 0 for no effect and ±100 for the full control effect.

SMILES	MARV entry inh	VACV mCherry inh	HCMV inh	FMDV inh	Vaccinia Venus	Lassa entry inh
COc1ccc(Nc2nnc(-c3ccc(C)c(S(N)(=O)=O)c3)c3ccccc23)cc1	·	-22.7%	?	90.0%	-7.7%	-7.5%[46.1 µM]
Cc1c(C(=O)N2CCOc3ccc(Cl)cc3C2)sc2ncnc(NCCc3ccccn3)c12	·	i	·	-23.1%	-3.8%	·
C=C(C)COc1ccc(-c2[nH]ncc2Oc2ccccc2OCC)c(O)c1	?	·	-17.0	-8.9%	?	?
Cc1ccc(/C=C/C(=O)NCc2ccc3c(c2)OCO3)o1	7.4%	-16.4%	-62.4*	27.4%	-3.5%	1.4%
CN(c1ccccc1)S(=O)(=O)c1ccc(NC(=O)c2ccco2)cc1	?	0.1%	-29.9	0.4%	-10.5%	?
OCC[N+]1(CCc2ccccc2)CCOCC1	·	i	·	·	-5.5%	·
O=C(Nc1ccc(Oc2c(F)c(F)c(F)c(F)c2F)cc1)OC1CCN2Cc3ccccc3N=C12 (configuration not stated)	?	-3.8%	·	20µM*	-13.0%	?
CC(=O)N1CCCC1c1nc2ccccc2n1Cc1c(F)cccc1Cl (configuration not stated)	9.3%[46.1 µM]	-4.9%	19.0	17.6%	5.4%	3.5%[46.1 µM]
C[C@@H]1O[C@@H](O[C@H]2C[C@@H](O)[C@]3(CO)[C@@H]4C(CC[C@]3(O)C2)[C@@]2(O)CC[C@H](C3COC(=O)C3)[C@@]2(C)C[C@H]4O)[C@H](O)[C@H](O)[C@H]1O (some centres not stated)	0.82µM*	?	-99.2*	?	1.78µM*	·
COc1ccc(OC)c(N/C(C)=C/C(=O)c2ccccc2)c1	?	-14.1%	48.8	10.3%	-10.8%	26.4%
S=C1SCN(Cc2cccnc2)CN1Cc1cccnc1	?	-20.7%	-95.0*	?	-12.8%	?
NS(=O)(=O)c1ccc(NC(=S)Nc2ccc(S(=O)(=O)N3CCCC3)cc2)cc1	1.0%[46.1 µM]	-12.6%	-31.9	35.8%	-4.0%	-9.3%[46.1 µM]
Cc1cc(=O)n2cc(-c3ccccc3)nc2[nH]1	6.9%	·	4.0	-6.4%	·	-12.6%
C=C(C)CSc1nnc(-c2cccc(S(=O)(=O)N(C)C)c2)n1-c1cc(OC)ccc1OC	-0.1%	i	-70.7*	-13.3%	-1.4%	?
Nc1nc(CCl)nc(Nc2ccc3ccccc3c2)n1	?	?	-93.1*	-25.7%	?	3.98µM*
CSc1ccc(CCNC(=O)c2ccc3c(c2)nc2n3CCCCC2)cc1	·	-2.1%	-76.3*	-27.8%	-7.2%	-15.3%[46.1 µM]
CN(C)CCC1(C2=CCCC2)CC/C(=C/c2ccc(Cl)cc2)C1=O (configuration not stated)	?	?	-85.9*	-21.6%	11.2µM*	12.6µM*
CCCCC1CCC(C(=O)N(CCC(C)C)c2c(N)n(CCCC)c(=O)[nH]c2=O)CC1 (configuration not stated)	·	15.8µM*	-25.9	-20.3%	11.2µM*	·
CCOC(=O)CCCNC(=O)N[C@H]1CC[C@@]23CCCN2C(=O)CCC[C@H]3C1Cc1ccccc1 (some centres not stated)	·	·	-5.2	·	·	·
CC1C(=O)O[C@@H]2C[C@@H](C)[C@@H]3CCC(=O)[C@@]3(C)[C@@H](O)[C@H]12 (some centres not stated)	·	i	-6.7	-22.6%	1.1%	·
COc1ccc(C[C@H]2CN3C(=NC[C@@H]3C(C)C)N2C[C@H](C)NC(=O)c2ccc(C)c(Br)c2)cc1	·	?	-37.3	-15.0%	?	·
COc1ccc(O[C@H]2C=C[C@@H](c3ccccc3)O[C@H]2COC(=O)CCC(C)=NO[C@H](C)CN2CCCc3nc(C)c(C)cc32)cc1	-24.2%[14.2 µM]	·	·	·	·	·
CN(C)CCNC(=O)c1cccc(-c2cnc3c(NC=O)cc(-c4cccc(F)c4)cn23)c1	·	19.3%	-87.4*	-5.6%	-13.0%	·
Clc1ccc(-c2nc(-c3ccncc3)no2)c(Cl)c1	·	·	88.6	35.1%	·	·
COc1ccc(CN2C(=O)C(n3ccc4ccccc43)c3cc(OC(F)(F)F)ccc32)cc1 (configuration not stated)	·	·	-90.9*	·	·	·
SMILES	MARV entry inh	VACV mCherry inh	HCMV inh	FMDV inh	Vaccinia Venus	Lassa entry inh
CC(C)(C)N(Cc1ccccc1)C(=O)CN1C(=O)NC2(CCCCCC2)C1=O	·	·	-61.3*	-25.3%	·	·
O=C(NCCc1ccccc1)c1sc2ncccc2c1-n1cccc1	·	-7.0%	-21.2	-3.7%	14.7%	9.2%[46.1 µM]
COc1ccc(-c2nnc(SCC(=O)Nc3cc(OC)ccc3OC)nc2-c2ccc(OC)cc2)cc1	·	-10.0%	18.0	-12.5%	-14.7%	-6.1%[46.1 µM]
O=C(Nc1ccc(Cl)cc1)Nc1nnc(CSCc2ccccc2Cl)s1	·	·	-91.2*	?	·	·
COc1ccccc1C(OC(=O)c1ccco1)C(=O)NCc1ccc(F)cc1 (configuration not stated)	16.3%[46.1 µM]	-11.6%	-2.9	0.7%	-8.0%	2.8%
Cc1ccccc1Cc1c(C)nc2c(-c3ccccc3)c(C)[nH]n2c1=O	?	?	-36.8	?	-20.9%	?
CN(C)CCCNc1nccc(-c2c(-c3ccc(F)cc3)nn3cc(C(F)(F)F)ccc23)n1	·	·	·	·	·	22.3µM*
COC(=O)C1=CN(c2ccc(F)cc2)C(N)=C(C#N)C1c1ccc(-c2ccccc2)cc1 (configuration not stated)	·	?	-12.6	-0.4%	-29.0%	·
CC(C)C(=O)N1CCC(c2nc(-c3ccc(S(=O)(=O)N4CCCC4)cc3)no2)CC1	-25.2%	-16.3%	-72.9*	3.3%	-8.5%	?
Cc1nc2cc(NC(=O)Nc3nccs3)ccc2n1C	?	-22.3%	35.4	·	-20.0%	13µM*
COc1ccc(C2=Nn3c(nnc3-c3ccccc3F)SC2)cc1OC1CCOC1 (configuration not stated)	·	·	127.2	-14.3%	·	·
O=C(CN1Cc2ccccc2OC(c2ccsc2)C1)N1CCN(Cc2ccc3c(c2)OCO3)CC1 (configuration not stated)	·	-12.5%	·	1.1%	-6.6%	·
O=C(Nc1cc(F)ccc1F)N1CC(=O)N2[C@@H](CO)[C@H](c3ccc(Br)cc3)[C@@H]2C1	·	·	3.7	·	·	·
Cc1cc(-c2nnc3n2N=C(c2ccccc2)CS3)n[nH]1	0.0%[14.2 µM]	-11.6%	-17.8	-5.8%	-19.2%	-16.8%
O=C(/C=C/c1ccccc1)Nn1c(-c2cccs2)nc2ccccc2c1=O	-2.6%	·	-60.9*	-9.0%	·	-2.0%
O=C(Cc1ccc(F)cc1)Nc1nc(-c2ccc(F)c(F)c2)cs1	·	·	6.8	?	·	·
COc1cc(SC)ccc1C(=O)NC(C)C	?	i	-11.5	0.6%	-6.8%	-11.7%
COc1cc(C)nc(-c2csc(C)n2)n1	·	·	-86.5*	-1.2%	·	·
Cc1ccsc1C(=O)N(Cc1cc2cc3c(cc2nc1N1CCOCC1)CCC3)CC1CCCO1 (configuration not stated)	·	-4.2%	·	-1.4%	11.3%	·
Cc1cc2nc(-c3cccc(NC(=O)c4cccc5ccccc45)c3)oc2cc1C	·	-18.7%	-7.4	-0.2%	-7.6%	18.0%[46.1 µM]
COc1ccc(/C=C(\C#N)C(=O)OCC(=O)Nc2c(C)cccc2C)cc1	?	i	-61.4*	-23.2%	-13.4%	-5.4%
COc1ccc(-c2nc3ccc(C)cn3c2NCc2ccccc2)cc1SC1CCCCC1	·	i	·	20µM*	?	·
